Laboratory results taken from PubChem BioAssay (NCI).
About 83,000 compounds went through this panel and 20% of them were active in at least one assay; those are over-represented in the sample as a whole.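 The endpoint reported here, percent growth, reads 100 for growth as untreated, 0 for no net growth and -100 for all cells dead.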 Calls of active or inactive are those of the source. How the source made its calls: active means growth percent below 10; inactive means the rest.

Tests used:
Experiment in all cases: NCI-60 one-dose screen, 48 h (100 = growth as untreated, 0 = no growth, -100 = all killed)
Settings in all cases: 10 µM unless noted
DU-145 prostate = system: DU-145 prostate
K-562 leukemia = system: K-562 leukemia
MALME-3M melanoma = system: MALME-3M melanoma
MDA-MB-231 breast = system: MDA-MB-231 breast
SF-268 CNS = system: SF-268 CNS
SF-295 CNS = system: SF-295 CNS
SF-539 CNS = system: SF-539 CNS
UACC-257 melanoma = system: UACC-257 melanoma
M14 melanoma = system: M14 melanoma
HCT-15 colon = system: HCT-15 colon
HT29 colon = system: HT29 colon
SNB-75 CNS = system: SNB-75 CNS
SNB-19 CNS = system: SNB-19 CNS
U251 CNS = system: U251 CNS
PC-3 prostate = system: PC-3 prostate
SK-MEL-5 melanoma = system: SK-MEL-5 melanoma
UACC-62 melanoma = system: UACC-62 melanoma
LOX IMVI melanoma = system: LOX IMVI melanoma
SK-MEL-28 melanoma = system: SK-MEL-28 melanoma
RXF 393 renal = system: RXF 393 renal

Measured: growth

C[C@H]1C(=O)N2c3ccccc3[C@@]3(O)C[C@@H](n4cnc5ccccc5c4=O)C(=O)N1[C@@H]23
inactive: DU-145 prostate 123% | K-562 leukemia 99.2% | MALME-3M melanoma 107% | MDA-MB-231 breast 110% | SF-268 CNS 112% | SF-295 CNS 130% | SF-539 CNS 101% | UACC-257 melanoma 66.8% | M14 melanoma 108% | HCT-15 colon 109% | HT29 colon 120% | SNB-75 CNS 98.3% | SNB-19 CNS 99.7% | U251 CNS 101% | PC-3 prostate 95.6% | SK-MEL-5 melanoma 123% | UACC-62 melanoma 98.3% | LOX IMVI melanoma 97.7% | SK-MEL-28 melanoma 100%

CCOC(=O)C(C(=O)OCC)C1CCCCC1
inactive: DU-145 prostate 107% | K-562 leukemia 104% | MALME-3M melanoma 96% | MDA-MB-231 breast 108% | RXF 393 renal 107% | SF-268 CNS 99.1% | SF-539 CNS 99.4% | UACC-257 melanoma 96.3% | M14 melanoma 102% | HCT-15 colon 99% | HT29 colon 102% | SNB-75 CNS 87.6% | SNB-19 CNS 102% | U251 CNS 86% | PC-3 prostate 94.3% | SK-MEL-5 melanoma 109% | UACC-62 melanoma 99.2% | LOX IMVI melanoma 110% | SK-MEL-28 melanoma 106%

O=C1CSC(c2ccccc2Cl)N1c1nnc(Cn2nnc3ccccc32)o1 (centres undefined)
inactive: DU-145 prostate 91.8% | K-562 leukemia 69.6% | MALME-3M melanoma 127% | MDA-MB-231 breast 77.1% | RXF 393 renal 90.1% | SF-268 CNS 84.2% | SF-539 CNS 89% | UACC-257 melanoma 94.7% | M14 melanoma 89.8% | HCT-15 colon 74.8% | HT29 colon 81.2% | SNB-75 CNS 81.6% | SNB-19 CNS 83.3% | U251 CNS 77.6% | PC-3 prostate 68.9% | SK-MEL-5 melanoma 79.3% | UACC-62 melanoma 63.8% | LOX IMVI melanoma 85.9% | SK-MEL-28 melanoma 92.8%

COc1cc(-c2nnc(-c3nc(-c4cc(OC)c(OC)c(OC)c4)n4ccccc34)o2)ccc1N
inactive: DU-145 prostate 85.4% | K-562 leukemia 64.7% | MALME-3M melanoma 86.5% | MDA-MB-231 breast 84.4% | RXF 393 renal 84.4% | SF-268 CNS 83.6% | SF-539 CNS 98.8% | UACC-257 melanoma 93.2% | M14 melanoma 80.3% | HCT-15 colon 64.5% | SNB-75 CNS 75% | SNB-19 CNS 77.7% | U251 CNS 64.2% | PC-3 prostate 69% | SK-MEL-5 melanoma 56.1% | UACC-62 melanoma 60.9% | LOX IMVI melanoma 56.3% | SK-MEL-28 melanoma 97.8%

O=C(Nc1nn2c(-c3cc(C(F)(F)F)cc(C(F)(F)F)c3)nnc2s1)C1CCCC1
inactive: DU-145 prostate 33.1% | MALME-3M melanoma 10.4% | SF-268 CNS 28.4% | SF-539 CNS 12.8% | HCT-15 colon 13.6% | SNB-75 CNS 37.9% | SNB-19 CNS 26.6% | LOX IMVI melanoma 13.1% | SK-MEL-28 melanoma 30.4%
active: K-562 leukemia 6.69% | MDA-MB-231 breast -32% | SF-295 CNS 1.49% | UACC-257 melanoma 4.69% | M14 melanoma 7.59% | HT29 colon -28.7% | U251 CNS 4.37% | PC-3 prostate 8.85% | SK-MEL-5 melanoma -69.6% | UACC-62 melanoma 7.5%

CC1CC=CCC1C1OCC(C)(C)CO1 (centres undefined)
inactive: DU-145 prostate 108% | K-562 leukemia 102% | MALME-3M melanoma 109% | MDA-MB-231 breast 112% | RXF 393 renal 103% | SF-268 CNS 106% | SF-539 CNS 95.5% | UACC-257 melanoma 97% | M14 melanoma 101% | HCT-15 colon 97.9% | HT29 colon 109% | SNB-75 CNS 90% | SNB-19 CNS 102% | U251 CNS 92.9% | PC-3 prostate 94.9% | SK-MEL-5 melanoma 104% | UACC-62 melanoma 102% | LOX IMVI melanoma 69.9% | SK-MEL-28 melanoma 105%

CSc1nc(-c2ccc(O)cc2O)c2c(=O)[nH]c(Nc3ccc(S(=O)(=O)Nc4nc(C)cc(C)n4)cc3)nc2n1
inactive: DU-145 prostate 95.1% | K-562 leukemia 99.4% | MALME-3M melanoma 79.8% | MDA-MB-231 breast 100% | RXF 393 renal 115% | SF-268 CNS 101% | SF-539 CNS 108% | UACC-257 melanoma 124% | HCT-15 colon 104% | HT29 colon 113% | SNB-75 CNS 73.1% | SNB-19 CNS 96.1% | U251 CNS 100% | PC-3 prostate 88% | SK-MEL-5 melanoma 109% | UACC-62 melanoma 92.7% | LOX IMVI melanoma 99% | SK-MEL-28 melanoma 97.8%

COC(=O)[C@H](Cc1cnc[nH]1)NC(=O)[C@@H](NC(=O)Nc1cc(C(F)(F)F)cc(C(F)(F)F)c1)C(C)C
active: DU-145 prostate -100% [100 µM] | K-562 leukemia -46% [100 µM] | MALME-3M melanoma -94.4% [100 µM] | MDA-MB-231 breast -95.9% [100 µM] | RXF 393 renal -89.3% [100 µM] | SF-268 CNS -92.7% [100 µM] | SF-539 CNS -95.7% [100 µM] | UACC-257 melanoma -87.6% [100 µM] | M14 melanoma -89% [100 µM] | HT29 colon -80.3% [100 µM] | SNB-75 CNS -95.3% [100 µM] | SNB-19 CNS -96.3% [100 µM] | U251 CNS -96.8% [100 µM] | PC-3 prostate -93.2% [100 µM] | SK-MEL-5 melanoma -91.5% [100 µM] | UACC-62 melanoma -96.2% [100 µM] | LOX IMVI melanoma -84.5% [100 µM] | SK-MEL-28 melanoma -96.1% [100 µM]
inactive: HCT-15 colon 35.4% [100 µM]

O=c1[nH]cc(Nc2cc(Cl)c3nonc3c2[N+](=O)[O-])c(=O)[nH]1
active: SF-295 CNS -37.1%
inactive: DU-145 prostate 111% | K-562 leukemia 108% | MALME-3M melanoma 109% | MDA-MB-231 breast 104% | SF-268 CNS 126% | SF-539 CNS 101% | UACC-257 melanoma 25.2% | M14 melanoma 99.7% | HCT-15 colon 103% | HT29 colon 132% | SNB-75 CNS 119% | SNB-19 CNS 95.4% | U251 CNS 98.6% | PC-3 prostate 92.9% | SK-MEL-5 melanoma 105% | UACC-62 melanoma 94.9% | LOX IMVI melanoma 95% | SK-MEL-28 melanoma 83.2%

Cc1nn2c(/C=C3/C(=O)Nc4cc(Cl)ccc43)c(-c3ccccc3)nc2s1
active: MALME-3M melanoma -64.6% | MDA-MB-231 breast 8.57% | RXF 393 renal -18% | SF-539 CNS -41.4% | UACC-257 melanoma -29% | SNB-75 CNS -20.2% | U251 CNS -19.9% | SK-MEL-5 melanoma -24.7% | UACC-62 melanoma -25.4% | LOX IMVI melanoma -33.3% | SK-MEL-28 melanoma -49.4%
inactive: DU-145 prostate 33.4% | K-562 leukemia 23.5% | SF-268 CNS 50.1% | M14 melanoma 22.2% | HCT-15 colon 37.8% | HT29 colon 36.6% | SNB-19 CNS 54% | PC-3 prostate 51.1%

COc1cccc(C=Nc2cc(C(C)C)c(O)cc2C)c1O
inactive: DU-145 prostate 114% | K-562 leukemia 107% | MALME-3M melanoma 106% | MDA-MB-231 breast 88.9% | RXF 393 renal 104% | SF-268 CNS 92.1% | SF-539 CNS 91.7% | UACC-257 melanoma 111% | M14 melanoma 106% | HCT-15 colon 96% | HT29 colon 103% | SNB-75 CNS 88.3% | SNB-19 CNS 93.2% | U251 CNS 96% | PC-3 prostate 92.8% | SK-MEL-5 melanoma 104% | UACC-62 melanoma 91.9% | LOX IMVI melanoma 94.8% | SK-MEL-28 melanoma 116%

CC(=O)c1ccc(NS(=O)(=O)c2ccc([N+](=O)[O-])cc2)cc1
inactive: DU-145 prostate 111% | K-562 leukemia 82.1% | MALME-3M melanoma 115% | MDA-MB-231 breast 88.9% | RXF 393 renal 104% | SF-268 CNS 104% | SF-539 CNS 97.8% | UACC-257 melanoma 105% | M14 melanoma 107% | HCT-15 colon 95.2% | HT29 colon 108% | SNB-75 CNS 97.7% | SNB-19 CNS 87.9% | U251 CNS 103% | PC-3 prostate 93.1% | SK-MEL-5 melanoma 96.9% | UACC-62 melanoma 75.1% | LOX IMVI melanoma 98.8% | SK-MEL-28 melanoma 123%

O=C1NC(=O)/C(=C\c2ccco2)S1
inactive: DU-145 prostate 112% | K-562 leukemia 111% | MALME-3M melanoma 101% | MDA-MB-231 breast 89.5% | RXF 393 renal 106% | SF-268 CNS 99.4% | SF-539 CNS 103% | UACC-257 melanoma 108% | M14 melanoma 104% | HCT-15 colon 100% | HT29 colon 114% | SNB-75 CNS 97.7% | SNB-19 CNS 101% | U251 CNS 101% | PC-3 prostate 101% | SK-MEL-5 melanoma 99.9% | UACC-62 melanoma 91.7% | LOX IMVI melanoma 91.5% | SK-MEL-28 melanoma 113%

CNc1nc(NC2CCCC2)nc(Sc2ccc(OC)cc2)n1
inactive: DU-145 prostate 26.5% [100 µM] | RXF 393 renal 32% [100 µM] | SF-268 CNS 25.7% [100 µM] | SF-539 CNS 49.2% [100 µM] | UACC-257 melanoma 31.4% [100 µM] | M14 melanoma 16.7% [100 µM] | HCT-15 colon 24.8% [100 µM] | SNB-75 CNS 48.9% [100 µM] | SNB-19 CNS 40.4% [100 µM] | U251 CNS 25.8% [100 µM] | SK-MEL-5 melanoma 11.6% [100 µM] | UACC-62 melanoma 25.1% [100 µM] | LOX IMVI melanoma 22.4% [100 µM] | SK-MEL-28 melanoma 46.4% [100 µM]
active: K-562 leukemia 9.58% [100 µM] | MALME-3M melanoma -11.9% [100 µM] | MDA-MB-231 breast -30.9% [100 µM] | HT29 colon 3.05% [100 µM] | PC-3 prostate -7.58% [100 µM]
